Compound activity (PubChem BioAssay)
p53ts 39C kill: cytotoxicity in p53ts cells at nonpermissive temperature | H1299-p53A138V viability at 39C, ATP luminescence, 24 h | Potency, µM (doses to about 46.1 µM), inactives show at the top dose activity change, negative = cell killing, actives largely listed as cytotoxic | 1.5% of 130,000 active | AID 902; further: on the % scale 0 is the no-effect control and ±100 the full control effect; nearly all actives have a fitted effect of over 55% in size
IkB signaling: inhibitors of IkB signaling in ABC-DLBCL cells; AID 445; 0.04% of 110,000 active; ABC-DLBCL IkBa-CBG/CBR dual luciferase ratio, 4 h; response scale: scaled: untreated 0%, proteasome inhibitor 100%; Potency, µM (top dose mostly 57.1 µM), without a hit: top-dose IkBa stabilization activation; active means well fitted curve in the direction sought with a large enough effect in the signal ratio, not every such curve was filed as active; inconclusive means small, poorly fitted or top-dose-only effect, or a change in a side signal; the % refers to the signal ratio;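 further: the direction sought is a rising ratio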
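In this assay, an IκBα–CBG68 fusion accumulates when IKK-driven degradation is blocked; native CBR normalizes for cell number. OCI-Ly3 cells were treated 4 h with compound and doxycycline, then green and red light read after Chroma-Glo addition.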
p53ts 32C kill: p53ts cell cytotoxicity, permissive temperature; H1299-p53A138V at 32C, ATP luminescence viability, 24 h; Potency, µM (doses to about 46.1 µM), inactives show top-dose activity change, negative = cytotoxicity, usual class: cytotoxic; 0.93% of 130,000 active; AID 924;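 further: 0% = DMSO and -100% = full killing by reference compound; nearly all actives have a fitted effect of over 55% in size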
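H1299-p53 A138V cells (temperature-sensitive p53) exposed 24 h to up to 46 uM compound at 32C, where p53 is wild-type in conformation. Viability read as ATP luminescence and normalised to DMSO and 100 uM tamoxifen. AC50 fitted with the Hill equation.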
Peg3 imprint: genomic imprint erasure induction; mouse ES Peg3-LacZ reporter, beta-gal luminescence, 40 h; AID 1948; 0.02% of 110,000 active; Potency, µM (titrated, usually from 60.7 µM), inactives show at the highest dose activity change, positive = activation, most hits filed as activators
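Gelatin-coated wells received 300 freshly trypsinized female ES cells with a Peg3LacZ-Neo reporter on the maternal allele, then incubated 40 hours at 37C. BetaGlo was added for 5 minutes at room temperature before a single luminescence read.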
Starred values were filed as active, the others as inactive; [ ] = remark or other dose. Hits are enriched below; roughly 1.8% of the tested compounds scored in any of these assays. Unless noted, the call rests on the fitted dose curve; in most records, active means well fitted curve in the direction sought with a large enough effect; inconclusive means small, poorly fitted or top-dose-only effect, or another doubt; inactive means no such curve, though single readings can be large; an effect the other way counts as inactive or inconclusive. Potency means the concentration at half of the fitted maximal effect.

`COc1ccc(C(=O)/C=C/c2cn(CC(O)CN3CCCCCC3)c3ccccc23)cc1OC` (stereo not drawn) gave p53ts 39C kill 13µM*, IkB signaling inconclusive, p53ts 32C kill -16% and Peg3 imprint -5%[10.9 µM].
For COc1ccc(-n2ccn(CC(=O)Nc3ccc(C)cc3C)c(=O)c2=O)cc1 the results were p53ts 39C kill 0%, IkB signaling inconclusive, p53ts 32C kill -4% and Peg3 imprint -12%[10.9 µM].
`COc1cc(O)c(C(=O)/C=C/c2ccc(OC)c(O)c2)c(OC)c1` gave p53ts 39C kill 63%, p53ts 32C kill 10µM* and Peg3 imprint -37%.
`Cc1ccccc1Nc1c(-c2ccc(N3CCOCC3)cc2)nc2cccc(C)n12` gave p53ts 39C kill 7.9µM*, IkB signaling inconclusive, p53ts 32C kill inconclusive and Peg3 imprint -11%[10.9 µM].
`CCCOc1ccc(-c2nnc(-c3ccco3)o2)cc1` gave p53ts 39C kill inconclusive, IkB signaling 3%, p53ts 32C kill 13µM* and Peg3 imprint -78%.
Screening CCOc1ccc(-c2cccc(NS(=O)(=O)c3ccc(C)s3)c2)nn1 returned p53ts 39C kill -8%, IkB signaling 2%, p53ts 32C kill -9% and Peg3 imprint 0%[10.9 µM].
Nc1nn(-c2ccccc2)nc1C(=O)OCc1ccccc1Br was read as p53ts 39C kill 12%, IkB signaling -2%, p53ts 32C kill -19% and Peg3 imprint -19%[10.9 µM].
`CCOc1ccc(C(=O)Nc2ccc3oc(-c4ccc(Br)cc4)nc3c2)cc1` gave p53ts 39C kill 29%, IkB signaling -1%, p53ts 32C kill 2% and Peg3 imprint -6%[10.9 µM].
COCCCn1c(=N)c(C(=O)NCc2cccnc2)cc2c(=O)n3cccc(C)c3nc21 was read as p53ts 39C kill 5%, IkB signaling 2%, p53ts 32C kill -6% and Peg3 imprint -13%[10.9 µM].
CCc1ccccc1NC(=O)CN(C)C(=O)Cn1ncc(Cl)c(Cl)c1=O was read as p53ts 39C kill 3.2µM* and p53ts 32C kill 3.5µM*.
Screening COc1ccccc1OCCCCn1c(C2CC(=O)N(c3ccccc3Cl)C2)nc2ccccc21 (stereo not drawn) returned p53ts 39C kill 20µM*, IkB signaling inconclusive, p53ts 32C kill inconclusive and Peg3 imprint -6%[10.9 µM].
For CC(C)(C)Nc1ncnc2c1cnn2-c1ccccc1 the results were p53ts 39C kill 10µM*, IkB signaling inconclusive, p53ts 32C kill 7.9µM* and Peg3 imprint -24%.
Screening CCN(c1ccc(C)cc1)S(=O)(=O)c1nnc(NC(=O)c2cccs2)s1 returned p53ts 39C kill -6%, IkB signaling inconclusive, p53ts 32C kill -4% and Peg3 imprint 5%[10.9 µM].
For Cc1ccc(-n2ncc3c(NC4CCCCC4)ncnc32)cc1 the results were p53ts 39C kill 7.9µM*, IkB signaling inconclusive, p53ts 32C kill inconclusive and Peg3 imprint -10%[10.9 µM].
For CCc1ccc(-n2nc(CO)c(C(=O)NC)n2)cc1 the results were p53ts 39C kill 16µM*, IkB signaling -1%, p53ts 32C kill inconclusive and Peg3 imprint -6%[10.9 µM].
`CCN(CC)S(=O)(=O)c1ccc(C(=O)NCCSc2c(-c3ccc(C)cc3)[nH]c3ccccc23)cc1` gave p53ts 39C kill -9%, IkB signaling 1%, p53ts 32C kill 0% and Peg3 imprint -13%[10.9 µM].
Cc1nc2ccccc2c2oc(C(=O)N3CCc4ccccc4C3)cc12 was read as p53ts 39C kill 20µM*, IkB signaling inconclusive, p53ts 32C kill inconclusive and Peg3 imprint -32%.
Screening Cc1ccc(C)c(CN2CCC(CNC(=O)c3cc4ccc5cccnc5c4[nH]3)CC2)c1 returned p53ts 39C kill -17%, IkB signaling 0%, p53ts 32C kill -2% and Peg3 imprint -5%[10.9 µM].
`CC(=O)Nc1cccc(-c2nnc(SCC(=O)c3cc([N+](=O)[O-])ccc3Cl)o2)c1` gave p53ts 39C kill 13µM*, IkB signaling inconclusive, p53ts 32C kill inconclusive and Peg3 imprint -27%[10.9 µM].
Screening CCCc1nn2cc(-c3ccc(C)c(C)c3)nc2s1 returned p53ts 39C kill 7.9µM*, IkB signaling inconclusive, p53ts 32C kill 7.9µM* and Peg3 imprint -46%[10.9 µM].
For CCc1ccc(-c2nc(CN3CCCC(C(=O)N4CCN(c5cc(Cl)ccc5C)CC4)C3)c(C)o2)cc1 (stereo not drawn) the results were p53ts 39C kill inconclusive, IkB signaling inconclusive, p53ts 32C kill 13µM* and Peg3 imprint -15%[10.9 µM].
For CN(C)c1ccc(-c2cncnc2NCCN2CCOCC2)cc1 the results were p53ts 39C kill inconclusive, IkB signaling 1%[11.4 µM], p53ts 32C kill inconclusive and Peg3 imprint -32%.
CC1CC(C)(C)Nc2ccc(OC(=O)c3ccco3)cc21 (stereo not drawn) was read as p53ts 39C kill 10µM*, IkB signaling inconclusive, p53ts 32C kill 16µM* and Peg3 imprint -54%.
For O=C(CSc1nc2ccsc2c(=O)n1Cc1ccccc1Cl)NCc1ccc(Cl)cc1 the results were p53ts 39C kill -5%, IkB signaling -1%, p53ts 32C kill 1% and Peg3 imprint 10%[10.9 µM].
COc1ccc(CCC(=O)Nc2ccc(-c3noc(-c4ccc(OC)c(OC)c4)n3)cc2)cc1 was read as p53ts 39C kill -3%, IkB signaling 0%, p53ts 32C kill -13% and Peg3 imprint -22%.
Screening CCCCn1cc(S(=O)(=O)c2ccc(C)cc2)c(=O)c2cc(F)c(N3CCCCC3)cc21 returned p53ts 32C kill 5%.
Screening Cc1cnc(CNc2ccnc(-c3cccnc3)n2)cn1 returned p53ts 39C kill -4%, IkB signaling 2%[11.4 µM], p53ts 32C kill 15% and Peg3 imprint -4%.
Screening CC(C)(C)c1ccc(-c2nc(SCCCOc3ccccc3)n3[nH]c(=O)cc3n2)cc1 returned p53ts 39C kill 20µM*, IkB signaling inconclusive, p53ts 32C kill 7% and Peg3 imprint -4%[10.9 µM].
Screening Fc1ccc(Nc2nc3nonc3nc2Nc2cccc(C(F)(F)F)c2)cc1 returned p53ts 39C kill 13µM*, IkB signaling inconclusive, p53ts 32C kill inconclusive and Peg3 imprint -25%[10.9 µM].
For CCN1CCN(C(=O)c2cc3c(=O)n4ccccc4nc3n2Cc2ccccc2)CC1 the results were p53ts 39C kill 13µM*, IkB signaling 1%, p53ts 32C kill 13µM* and Peg3 imprint -88%.
Screening COc1ccccc1Cn1cc(C(=O)c2ccc(Cl)cc2)c(=O)c2ccccc21 returned p53ts 39C kill 13µM*, IkB signaling inconclusive, p53ts 32C kill inconclusive and Peg3 imprint -14%[10.9 µM].
`CC1CCCN(S(=O)(=O)c2ccc(N3CCCCS3(=O)=O)cc2)C1` (stereo not drawn) gave p53ts 39C kill -18%, IkB signaling 0%, p53ts 32C kill 0% and Peg3 imprint 7%[10.9 µM].
Screening CCOC(=O)C1CCN(C(=O)c2cc3ccc4cccnc4c3[nH]2)CC1 returned p53ts 39C kill -24%, IkB signaling inconclusive, p53ts 32C kill -4% and Peg3 imprint -22%[10.9 µM].
